# Measured values taken from PubChem BioAssay (NCATS).
# Results filed as inconclusive are left out. Calls of active or inactive are those of the source. Calls follow the shape of the dose curve; as a rule, active = well fitted cell-killing curve with a large enough effect; inconclusive = small, poorly fitted or top-dose-only effect; inactive = flat fitted curve, though single readings scatter.
# Test: Cellular viability qHTS for adrenocortical cancer (ACC) cell line SW-13 (AID 1963989); also: nearly all actives have a fitted effect of over 65% in size;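 as to activity (max response): cells grown in serum-free medium with ITS supplement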
# Conditions: SW-13 ACC cells viability, CellTiter-Glo, 48 h; activity (max response): stronger effect = lower value
# In short: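 Luminescent ATP read-out (CellTiter-Glo, 20 min at room temperature) measured metabolically competent SW-13 cells after 48 h compound treatment. Final concentrations spanned up to 46 uM; bortezomib served as positive control.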
# % is scaled to controls: 0 for no effect and ±100 for the full control effect; potency is read from the fitted curve at half-maximal effect.
Structure (SMILES),activity (max response),Potency
CCCCCC=CCC=CCCCCCCCC(=O)OCC,-4.47% (inactive),–
Cc1cc(CC(=O)O)c(C)n1-c1ccc(Cl)cc1,4.84% (inactive),–
COc1ccccc1Oc1c(NS(=O)(=O)c2ccc(C(C)(C)C)cc2)nc(-c2ncccn2)nc1OCCO,-3.16% (inactive),–
c1ccc(-c2ccc(C(c3ccccc3)n3ccnc3)cc2)cc1 (stereo not given),–,18.4 µM (active)
Cc1ccc(NC(=O)[C@H]2CCCN(C(=O)c3c(C)cccc3F)[C@H]2c2ccc(NC3CCCC3)cc2)cc1C(F)(F)F,-13.2% (inactive),–
CCC(=O)c1c(O)cc(O)cc1O,-1.99% (inactive),–
Cc1ccc(Nc2cc(N[C@@H]3CCCC[C@@H]3N)nnc2C(N)=O)nc1C,-5.27% (inactive),–
Cc1c(F)cc(C(=O)NC2CC2)cc1-c1c(F)cn2c(C(C)(C)C)nnc2c1F,-10.3% (inactive),–
Cc1ccc(O)c2ncccc12,11.9% (inactive),–
CCOC(=O)COc1ccc2c(C)c(CCN(CC)CC)c(=O)oc2c1Cl,0.298% (inactive),–
CS(=O)(=O)N1CCN(Cc2cc3nc(-c4cccc5[nH]ncc45)nc(N4CCOCC4)c3s2)CC1,–,17.8 µM (active)
COc1cc2c(cc1OC)C(=O)C(CC1CCN(Cc3ccccc3)CC1)C2 (stereo not given),-16.2% (inactive),–
O=C(NC1CCN(CCc2c[nH]c3ccccc23)CC1)c1ccccc1,-18.1% (inactive),–
COc1cc2c3c(n(CCCN4CCOCC4)c(=O)c2cc1OC)-c1cc2c(cc1C3=O)OCO2,–,2.51 µM (active)
COc1ccc(COc2ccc(Cc3cnc(N)nc3N)cc2OC)cc1,-16.4% (inactive),–
CC1CC(=O)NN=C1c1ccc(NCC(C)(C)NCC(O)COc2cc(Cl)ccc2C#N)cc1 (stereo not given),-8.94% (inactive),–
C[C@H](NC(=O)[C@H]1NCC[C@@H]1O)c1ccc(-c2noc(CCC3CCCC3)n2)cc1,-20.3% (inactive),–
CN1CCC(OC(c2ccccc2)c2ccccc2)CC1,0.851% (inactive),–
CC(C)OC(=O)[C@H](C)N[P@](=O)(OC[C@H]1O[C@@H](n2ccc(=O)[nH]c2=O)[C@](C)(F)[C@@H]1O)Oc1ccccc1,–,3.98 µM (active)
Cc1ccc(CCn2c3c(c4cc(Cl)ccc42)CN(C)CC3)cn1,-12.3% (inactive),–

Structure (SMILES),activity (max response),Potency
CCc1cc2c(c(OCC(F)(F)F)c(C(=O)NC3CCN(C(=O)CO)CC3)n2C)c(=O)n1CC(=O)c1ccccc1,-16.3% (inactive),–
Cc1ccc(NS(=O)(=O)c2ccc3c(c2)C2C=CCC2C(c2ccc(C(=O)O)cc2)N3)cc1C (stereo not given),-1.16% (inactive),–
CC(=O)OC/C=C(C)/C=C/C=C(C)/C=C/C1=C(C)CCCC1(C)C,4.17% (inactive),–
Nc1cc(COc2c(Cl)cc(C[C@H](N)C(=O)O)cc2Cl)c2oc(-c3ccccc3)nc2c1,4.08% (inactive),–
N#CCC1(n2cc(-c3ncnc4[nH]ccc34)cn2)CN(C2CCN(C(=O)c3ccnc(C(F)(F)F)c3F)CC2)C1,-10.7% (inactive),–
O=C(Nc1cccc(C(F)(F)F)c1)c1cccc2cc(Oc3cc(CO)ncn3)ccc12,9.86% (inactive),–
Cc1nc2c([nH]1)c(=O)n(C)c(=O)n2Cc1ccco1,-2.81% (inactive),–
CN1CCN(C2=Nc3ccccc3Oc3ccc(Cl)cc32)CC1,-13.7% (inactive),–
O=[N+]([O-])c1ccc(/C=N\O)o1,-5.61% (inactive),–
CCOC(=O)C(=O)CCc1ccccc1,6.65% (inactive),–
CC(=O)OCC1=C(C(=O)O)N2C(=O)[C@@H](NC(=O)CSc3ccncc3)[C@H]2SC1,10.5% (inactive),–
NCc1ccccc1Sc1ccccc1CO,-6.09% (inactive),–
COC(=O)c1c(Cl)c(Cl)c(C(=O)OC)c(Cl)c1Cl,12.2% (inactive),–
C[C@@H](O[C@H]1OCCN(Cc2n[nH]c(=O)[nH]2)[C@H]1c1ccc(F)cc1)c1cc(C(F)(F)F)cc(C(F)(F)F)c1,–,18.4 µM (active)
Cc1ccc2c(c1)c1c3n2CCNC3CCC1 (stereo not given),-5.85% (inactive),–
COc1cc2c(NC3CCN(C4CCCCC4)CC3)nc(N3CCCN(C(C)C)CC3)nc2cc1OCCCN1CCCCC1,–,3.16 µM (active)
CCCc1c(OCCCOc2ccc(OCC(=O)O)cc2)ccc(C(C)=O)c1O,-13.7% (inactive),–
O=C(/C=C/N1C[C@H]2C[C@@H]1CN2c1ccccn1)c1ccccc1O,-11.7% (inactive),–
O=C(CCNNC(=O)c1ccncc1)NCc1ccccc1,-0.798% (inactive),–
O=C(CCCCCCCCC#CI)Oc1ccccc1,-0.224% (inactive),–
